The nature of assay [1]: P-glycoprotein substrates identified in KB-8-5-11 adenocarcinoma cell line, qHTS therapeutic library screen (AID 1346987). Also: nearly all actives have a fitted effect of over 65% in size. Also: potency is read from the fitted curve at half-maximal effect. An outline of the steps:
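In this qHTS, P-gp-rich KB-8-5-11 cells received library compounds across a concentration range. Viability was quantified by luminescence after 72 h at 37 degree C.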

For assay [2], the target named is Glutathione peroxidase 1 (Homo sapiens) (UniProt P07203). As to the kind of experiment: Primary qHTS Assay for Inhibitors of Recombinant Selenoprotein Glutathione Peroxidase 1 (GPX1) (AID 1845191). Also: nearly all actives have a fitted effect of over 65% in size. An outline of the steps:
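GPX1 10 nM, GR 100 nM, GSH 1 mM, NADPH 0.5 mM, CHP 0.5 mM (final). 30-min cpd preincubation, RT. Ex340/Em450 read t=0, t=15 min.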
A general note: In qHTS, concentration-response curves come from the screen itself.

For assay [3], the target named is Phospholipid hydroperoxide glutathione peroxidase GPX4 (Homo sapiens) (UniProt P36969). Description: Primary qHTS Assay for Inhibitors of Recombinant Selenoprotein Glutathione Peroxidase 4 (GPX4) (AID 1845192). Also: potency is read from the fitted curve at half-maximal effect; nearly all actives have a fitted effect of over 65% in size. Particulars: outcome: dose series up to 50 µM unless noted. In short, it runs like this:
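qHTS, GR-coupled: GPX4 200 nM + cpd 30 min RT → GSH 1 mM, NADPH 0.5 mM, GR 100 nM → CHP 0.5 mM start; fluor 340/450 at t0 and t15 min; no-enzyme wells as control.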

The target in assay [4] is Calcium and integrin-binding protein 1 (Homo sapiens) (UniProt Q99828). As to the kind of experiment: Primary qHTS for Identification of Calcium Integrin Binding Protein 1 (CIB1) Competitor (AID 1508620).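 Also: GST tagged CIB1 binding a fluorescein labelled alphaIIb integrin peptide tracer; top concentration of the series differs between compounds; % is scaled to controls: 0 for no effect and ±100 for the full control effect.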 An outline of the steps: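 Fluorescence polarization competition: CIB1-GST (1 uM final) preincubated with compound 15 min at room temperature, then FITC-labeled alphaIIb peptide (100 nM final) added for another 15 min. Polarization read at Ex 480/Em 540.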

Assay [5] in a line: Primary qHTS for inhibitors of nuclear receptor binding SET domain protein 2 (NSD2) in an isogenic RCH-ACV NSD2 p.E1099K mutant (9B) (AID 1645876). Also: nearly all actives have a fitted effect of over 70% in size. Also: potency is read from the fitted curve at half-maximal effect.
Assay [6] can be described thus: Primary qHTS for inhibitors of nuclear receptor binding SET domain protein 2 (NSD2) in an RCH-ACV wild type WT cells (2C) (AID 1645877). Also: nearly all actives have a fitted effect of over 70% in size. Also: potency is read from the fitted curve at half-maximal effect.
Assay [7] deals with Tyrosine-protein kinase Yes (Homo sapiens) (UniProt P07947). As to the kind of experiment: qHTS for small molecule inhibitors of Yes1 kinase: Primary Screen (AID 686947). Also: potency is read from the fitted curve at half-maximal effect; nearly all actives have a fitted effect of over 60% in size. An outline of the steps:
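In this qHTS format, inhibition is expressed relative to DMSO controls with enzyme (maximum) and without enzyme (minimum). The 60 min room-temperature reaction uses 0.1 mM ATP, with ADP detected by luminescence.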

Assay [8] can be described thus: qHTS for small molecule inhibitors of Yes1 kinase: Counter Assay (AID 686950).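 Also: no kinase present so only ADP-Glo detection of a fixed ADP amount is tested; luminescence from ADP-Glo reporting ADP in a fixed ATP and ADP mixture; 0% = DMSO wells with ATP plus ADP and -100% = ATP-only wells without ADP.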 An outline of the steps: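 Measuring interference with ADP-Glo, the assay ran 60 min at room temperature on an ATP/ADP mix lacking enzyme. Values were normalized to ATP-plus-ADP (maximum) and ATP-only (minimum) DMSO controls.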
Assay [9] has as its target Catechol O-methyltransferase (Homo sapiens) (UniProt P21964). Description: Confirmatory Screen for Target Class Profiling of Small Molecule Inhibitors of Methyltransferases (AID 1745852; calls by dose curve; also: potency is read from the fitted curve at half-maximal effect; as to activity change, negative = inhibition: % is scaled to controls: 0 for no effect and ±100 for the full control effect). To be noted: MTase-Glo luminescence, SAH detection, recombinant enzyme; measured here: COMT max response; stronger effect = lower value.
For assay [10], the target named is Guanidinoacetate N-methyltransferase (Homo sapiens) (UniProt Q14353). The description is as above. To be noted: activity change, negative = inhibition: at 57.3 µM (top of the series) unless noted.
The target in assay [11] is Nicotinamide N-methyltransferase (Homo sapiens) (UniProt P40261). Described as above. To be noted: MTase-Glo luminescence, SAH detection, recombinant enzyme; measured here: NNMT max response; stronger effect = lower value.
In assay [12] the target is Phenylethanolamine N-methyltransferase (Homo sapiens) (UniProt P11086). The assay is described as above. Particulars: MTase-Glo luminescence, SAH detection, recombinant enzyme; measured here: PNMT max response; stronger effect = lower value.
Assay [13] deals with N-terminal Xaa-Pro-Lys N-methyltransferase 1 (Homo sapiens) (UniProt Q9BV86). As to the kind of experiment: Confirmatory qHTS for Inhibitors of N-terminal methyltransferase 1 (NTMT1): MTaseGlo Assay (AID 1645874). Also: potency is read from the fitted curve at half-maximal effect; nearly all actives have a fitted effect of over 65% in size. In short, it runs like this:
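Room-temperature NTMT1 reaction, 30 min, with 100 uM SAM and 1 uM SPKRIA substrate; enzyme 125 nM. Read-out: MTase-Glo luminescence, normalized to no-enzyme and DMSO controls.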

Results filed as inconclusive are left out. Calls of active or inactive are those of the source. Unless noted, calls follow the shape of the dose curve; as a rule, active = well fitted curve in the direction sought with a large enough effect; inconclusive = small, poorly fitted or top-dose-only effect, or another doubt; inactive = no such curve, though single readings can be large; an effect the other way counts as inactive or inconclusive.

Chain of Glutathione peroxidase 1 (Homo sapiens) (P07203 whole entry, looked up): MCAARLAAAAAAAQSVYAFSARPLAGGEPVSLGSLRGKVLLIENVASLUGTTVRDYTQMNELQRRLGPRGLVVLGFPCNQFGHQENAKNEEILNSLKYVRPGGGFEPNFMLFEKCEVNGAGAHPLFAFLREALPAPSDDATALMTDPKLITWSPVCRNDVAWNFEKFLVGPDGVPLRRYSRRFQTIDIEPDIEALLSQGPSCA
Chain of Nicotinamide N-methyltransferase (Homo sapiens) (P40261 whole entry, looked up): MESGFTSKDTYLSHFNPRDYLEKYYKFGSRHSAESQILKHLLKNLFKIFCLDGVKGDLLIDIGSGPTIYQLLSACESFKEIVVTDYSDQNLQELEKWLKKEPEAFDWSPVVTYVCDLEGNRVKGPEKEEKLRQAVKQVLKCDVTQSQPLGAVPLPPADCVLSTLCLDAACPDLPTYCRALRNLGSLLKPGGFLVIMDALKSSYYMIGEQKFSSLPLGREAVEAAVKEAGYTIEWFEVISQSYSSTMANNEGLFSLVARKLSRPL
Chain of Catechol O-methyltransferase (Homo sapiens) (P21964 whole entry, looked up): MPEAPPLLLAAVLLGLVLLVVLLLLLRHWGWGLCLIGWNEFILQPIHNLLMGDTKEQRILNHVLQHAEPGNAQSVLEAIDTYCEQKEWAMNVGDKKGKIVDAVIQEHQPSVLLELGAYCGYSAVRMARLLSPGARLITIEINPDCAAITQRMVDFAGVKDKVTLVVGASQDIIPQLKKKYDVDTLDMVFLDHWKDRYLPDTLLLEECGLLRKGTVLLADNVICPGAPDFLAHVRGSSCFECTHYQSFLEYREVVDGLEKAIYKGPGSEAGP
Chain of Calcium and integrin-binding protein 1 (Homo sapiens) (Q99828 whole entry, looked up): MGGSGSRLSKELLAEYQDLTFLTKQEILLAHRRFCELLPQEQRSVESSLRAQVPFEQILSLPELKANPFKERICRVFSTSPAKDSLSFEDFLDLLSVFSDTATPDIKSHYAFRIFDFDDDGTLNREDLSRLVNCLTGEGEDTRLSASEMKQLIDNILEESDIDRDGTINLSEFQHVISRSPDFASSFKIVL
Chain of Phenylethanolamine N-methyltransferase (Homo sapiens) (P11086 whole entry, looked up): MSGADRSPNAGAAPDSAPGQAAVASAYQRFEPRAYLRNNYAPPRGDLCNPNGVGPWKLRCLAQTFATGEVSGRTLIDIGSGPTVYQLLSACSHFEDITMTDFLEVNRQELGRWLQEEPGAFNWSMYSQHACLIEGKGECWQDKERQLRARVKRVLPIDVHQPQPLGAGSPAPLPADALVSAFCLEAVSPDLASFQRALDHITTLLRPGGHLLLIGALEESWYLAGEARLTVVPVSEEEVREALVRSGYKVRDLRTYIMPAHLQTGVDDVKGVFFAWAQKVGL
Chain of N-terminal Xaa-Pro-Lys N-methyltransferase 1 (Homo sapiens) (Q9BV86 whole entry, looked up): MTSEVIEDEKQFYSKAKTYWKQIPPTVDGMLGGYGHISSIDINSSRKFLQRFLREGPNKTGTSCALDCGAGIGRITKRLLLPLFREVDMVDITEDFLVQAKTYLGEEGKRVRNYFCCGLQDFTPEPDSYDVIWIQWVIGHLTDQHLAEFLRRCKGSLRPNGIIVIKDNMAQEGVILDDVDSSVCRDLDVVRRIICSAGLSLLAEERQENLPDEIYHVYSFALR
Chain of Tyrosine-protein kinase Yes (Homo sapiens) (P07947 whole entry, looked up): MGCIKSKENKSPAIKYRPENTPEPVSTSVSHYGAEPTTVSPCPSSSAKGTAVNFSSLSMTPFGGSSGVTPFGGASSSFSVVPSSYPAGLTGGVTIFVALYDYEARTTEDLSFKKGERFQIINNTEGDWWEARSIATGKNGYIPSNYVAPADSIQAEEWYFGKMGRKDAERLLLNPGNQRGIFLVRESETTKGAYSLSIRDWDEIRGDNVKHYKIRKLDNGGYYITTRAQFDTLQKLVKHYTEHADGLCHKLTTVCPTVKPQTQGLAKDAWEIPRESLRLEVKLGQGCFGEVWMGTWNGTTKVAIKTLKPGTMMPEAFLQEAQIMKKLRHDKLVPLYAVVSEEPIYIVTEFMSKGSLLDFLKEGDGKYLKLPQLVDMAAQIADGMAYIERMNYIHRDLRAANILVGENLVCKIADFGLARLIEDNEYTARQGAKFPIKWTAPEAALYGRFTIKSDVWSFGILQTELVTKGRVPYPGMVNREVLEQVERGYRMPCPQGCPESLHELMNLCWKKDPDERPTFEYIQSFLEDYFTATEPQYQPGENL
Chain of Phospholipid hydroperoxide glutathione peroxidase GPX4 (Homo sapiens) (P36969 whole entry, looked up): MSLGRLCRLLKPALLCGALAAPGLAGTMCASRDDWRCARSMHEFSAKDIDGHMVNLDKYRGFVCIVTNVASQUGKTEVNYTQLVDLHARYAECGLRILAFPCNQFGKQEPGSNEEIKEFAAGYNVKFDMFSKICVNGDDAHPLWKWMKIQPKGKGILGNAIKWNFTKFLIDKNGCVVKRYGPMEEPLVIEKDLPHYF

With `COc1c(-c2ccc3cc(NS(C)(=O)=O)ccc3c2)cc(-n2ccc(=O)[nH]c2=O)cc1C(C)(C)C`, the Potency result in assay [1] and in [2] was “inactive” each time. In addition, the Potency in assay [3] was 3.98 µM (active).
With `O=C1CCCC2=C1C1(CCSCC1)N=C(Nc1nc3ccccc3o1)N2`, the Potency entry in assay [1], in [5], in [6] and in assay [2] was “inactive” each time. For the same molecule, in assay [4], the outcome was “inactive”.
With `NS(=O)(=O)c1cccc(N=Cc2c(O)[nH]c3ccccc23)c1`, the Potency in assay [7] was 10.4 µM (active). Moreover, in assay [8], the outcome was “inactive”. For the same molecule, the Potency result in [1] and in assay [2] was “inactive” in each case.
For the molecule `CCCCCCC(=O)O[C@H]1CC[C@H]2[C@@H]3CCc4cc(O)ccc4[C@H]3CC[C@]12C`, the Potency in assay [1] was 7.31 µM (active). For the same molecule, in [2], the Potency result is “inactive”.
Take `O=C1NCCCc2c1oc1ccc(O)cc21`: the Potency entry in [1] and in assay [2] was “inactive” throughout.
Take `CC(C)n1nc(Cc2cccc3ccccc23)c2c(N)ncnc21`: in [1], the Potency was 18.4 µM (active). Moreover, in assay [4], the outcome is “inactive”. Besides, the activity in assay [9] is -11.5%; in assay [11], -28.9%; in [12] it was -57.3%. In addition, the activity change, negative = inhibition in assay [10] is -6.43%. Also, in assay [2], the Potency entry is “inactive”.
`O=C(c1ccc(-c2ccc(Cl)cc2)o1)N(Cc1ccccn1)c1ccc(N2CCNCC2)cc1`: the Potency result in assay [1] and in assay [2] was “inactive” in each case. For the same molecule, the Potency is 13 µM (active) in assay [5] and 16.4 µM (active) in assay [6].
With `CN(C)c1ccc(Nc2c3ccc(NC(=O)CCN4CCCC4)cc3nc3cc(NC(=O)CCN4CCCC4)ccc23)cc1`, the Potency entry in assay [1] and in [2] was “inactive” in each case. Besides, the Potency in assay [13] is 6.49 µM (active); in [10], 24.1 µM (active). For the same molecule, the activity was -13% in assay [9], -39.2% in [11] and -14.2% in assay [12].
